High-throughput results from PubChem.
A selection: hits, their analogues and other compounds. The true share with any hit is near 3.9%.
NTR1 agonist: agonists of human NTR1, primary screen, imaging, U2OS cells, beta-arrestin-GFP, high content; Neurotensin receptor type 1 (Homo sapiens), P30989; NTR1-U2OS beta-arrestin-GFP spot imaging, agonist mode; activation, % at 20 µM; 0.17% of 330,000 active; AID 493036, 2011;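 active = activation at or above 40% of the spot to cytoplasm intensity ratio, with at least 20 cells analyzed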;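 also: 0% = DMSO without peptide and 100% = 100 nM NTR1 peptide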
H9c2 protect: cardioprotection against H2O2-induced cell death, primary screen, uHTS, H9c2 cells, ATPLite luminescence; H9c2 cardiomyocytes, H2O2 injury protection, 2 h; protection from H2O2 cell death, % at 20 µM; 0.63% of 360,000 active; AID 588492, 2011;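 active = compounds giving at least 50% protection of heart cells from peroxide-induced death in the single-dose screen, raw or plate-pattern-corrected value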;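 also: 0% = DMSO wells with peroxide and 100% = DMSO wells without peroxide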
ALR H2O2 inh: inhibitors of human ALR sulfhydryl oxidase, primary screen, biochemical, H2O2 detection, HRP-luminol luminescence, single point; purified ALR, DTT oxidation; AID 485317, 2010; inhibition, % (no concentration beside the values); FAD-linked sulfhydryl oxidase ALR (Homo sapiens), P55789; 3.8% of 290,000 active;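 active = mean replicate inhibition above about 79%, with every replicate also reaching it, limit read from the data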
Target sequence (P55789 whole entry, looked up): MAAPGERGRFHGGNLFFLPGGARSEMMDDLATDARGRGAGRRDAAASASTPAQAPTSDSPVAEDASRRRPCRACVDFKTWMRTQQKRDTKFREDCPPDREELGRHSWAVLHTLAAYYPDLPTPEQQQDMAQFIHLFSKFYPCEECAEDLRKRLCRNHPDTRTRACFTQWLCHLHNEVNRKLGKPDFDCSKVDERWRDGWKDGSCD
SUMO HTRF inh: inhibitors of in vitro SUMOylation cascade, primary screen, biochemical, HTRF, uHTS. inhibition, % at 35 µM. HTRF SUMOylation assay, SAE1/SAE2 + UBC9. 0.36% of 290,000 active. SUMO-conjugating enzyme UBC9 (Homo sapiens), P63279. AID 2006, 2009; in the data active = inhibition above about 50%, passing the limit was not always enough
Target sequence (P63279 whole entry, looked up): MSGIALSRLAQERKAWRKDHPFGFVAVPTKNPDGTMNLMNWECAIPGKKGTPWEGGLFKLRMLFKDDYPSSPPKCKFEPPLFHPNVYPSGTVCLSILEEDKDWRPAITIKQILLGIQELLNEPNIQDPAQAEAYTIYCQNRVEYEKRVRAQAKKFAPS
* marks the source's active call; other numbers are inactive results; / = no result shown.

SMILES	NTR1 agonist	H9c2 protect	ALR H2O2 inh	SUMO HTRF inh
CCC(c1nnnn1CCOC)N(Cc1cc2cc(C)c(C)cc2[nH]c1=O)CC1CCCO1 (configuration not stated)	-1	24	99*	29
O=C(N/N=C/c1ccc(O)cc1O)c1ccc(CN2C(=O)c3cccc4cccc2c34)cc1	11	52*	-19	-50
CCc1cc(-c2n[nH]c(=S)n2N)n(C)n1	1	5	95*	-7
CCO[C@H]1OC(C(N)=O)=C[C@@H](c2ccc(Br)cc2)[C@@H]1CCCO	1	-2	/	10
Cc1cc(S(=O)(=O)N2CCCC2)ccc1OCC(=O)N1CCC(C(N)=O)CC1	0	-1	-2	2
Cc1ccc(N/N=C/c2c(O)cc(C)oc2=O)cc1	0	-12	99*	-30
Cc1ccc2nccc(C(=O)N3CCCC(Nc4ccc(F)cc4)C3)c2c1 (configuration not stated)	0	-1	98*	-2
COc1ccccc1CC(NC(C)=O)C(=O)N1CCN(C(=O)c2cccs2)CC1 (configuration not stated)	-1	-3	0	7
CCOC(=O)CSC1=C(C#N)C(=O)NC(c2ccc(OC)cc2)S1 (configuration not stated)	2	-2	98*	30
N#CCC(=O)Nc1ccc(C(=O)NCc2ccccn2)cc1	0	11	99*	10
O=S(=O)(c1cccc(-c2csc(-c3cccnc3)n2)c1)N1CCCCC1	8	-4	98*	-11
O=C(Cc1ccccc1)NCC(=O)OCC(=O)c1ccc(Cl)c([N+](=O)[O-])c1	-1	26	5	10
CC(Sc1nnc(Cc2cccs2)n1C1CCCCC1)C(N)=O (configuration not stated)	0	22	/	38
COc1ccc2cc(/C=N/NC(=O)CSCc3ccc([N+](=O)[O-])cc3)c(Cl)nc2c1	6	-10	99*	-6
COc1ccc(C(=O)NC(=S)N2CCN(c3ccccc3O)CC2)cc1	-1	-1	99*	/
N#CCC(=O)Nc1ccc(C(=O)OCC(=O)Nc2ccccc2-c2ccccc2)cc1	5	0	98*	7
O=C(CSc1nc2ccccc2n1CC(=O)N1CCCC1)Nc1ccc2c(c1)OCO2	-1	-4	25	-3
Cc1cc(=O)[nH]c2sc(C(=O)N3c4ccccc4CC3C)c(N)c12 (configuration not stated)	1	-4	98*	/
CCOC(=O)c1c(-c2ccccc2)nnn1-c1nc(OCC)nc(N2CCCCC2)n1	14	70*	-18	10
O=C1CSC(c2ccc(F)c(F)c2)N1c1ccccc1F (configuration not stated)	2	-6	98*	-12
CC(OC(=O)Cc1n[nH]c(=O)c2ccccc12)C(=O)Nc1ccccc1[N+](=O)[O-] (configuration not stated)	1	72*	-6	3
Clc1ccc(Nc2nc(C3CC3)cs2)cc1	1	-24	12	6
CC(NC(=O)COC(=O)c1cc(S(=O)(=O)N2CCOCC2)ccc1F)c1ccccc1 (configuration not stated)	4	-4	2	/
COc1cc(/C=N/NC(=O)c2cccc([N+](=O)[O-])c2)ccc1OCc1ccc(C)cc1	-1	-11	-8	3
CC(=O)C(C(c1ccccc1)N1CCCc2ccccc21)N1CCOCC1 (configuration not stated)	/	4	/	/
SMILES	NTR1 agonist	H9c2 protect	ALR H2O2 inh	SUMO HTRF inh
O=C(O)/C=C\C(=O)Nc1ccc(N2CCN(c3ccc(F)cc3)CC2)cc1	0	-2	98*	2
COc1ccc(-c2nc(NC(=O)Cn3cnnn3)sc2C)cc1	0	-6	/	-6
COC(=O)c1cc(OC)c(OC)cc1NC(=O)c1ccc(C)o1	2	50*	0	2
CCN(CC)CCn1c2c(c(SCC(=O)Nc3ccc4c(c3)OCO4)nc1=O)CCC2	-1	-3	-381	/
COc1ccccc1N1CCN(/N=C\c2ccccc2)CC1	1	3	22	0
Cc1nc2cc(NC(=O)N3CCN(c4ccccn4)CC3)ccc2o1	-1	0	-1	6
COC(=O)c1ccccc1NC(=O)c1cnn2c(C)cc(C)nc12	4	1	-8	8
COC(Cc1n[nH]c(=S)n1-c1ccccc1)OC	0	6	93*	34
CCOCCCNC(=O)CCn1ccc2cc(S(=O)(=O)N3CCCC3)ccc21	0	2	0	25
O=C(CN1CCOc2ccccc21)NCc1cccs1	0	3	99*	16
CC1=NNC(=O)/C1=C\c1cn(-c2ccccc2)nc1-c1ccccc1	/	-18	1	-16
Cc1cc(C)nc(Nc2n[nH]c(-c3ccc(C(C)(C)C)cc3)n2)n1	5	-9	-15	-3
CSc1ccc(/C=C/C(=O)N2CCCN(C)CC2)cc1	3	17	99*	12
COCCNC(=O)CS(=O)Cc1nc(-c2ccc(OC)cc2)oc1C (configuration not stated)	-1	10	99*	18
CCN(CCS(=O)(=O)c1ccc(Cl)cc1)Cc1nc2ccccc2c(=O)[nH]1	2	-4	/	/
COc1cccc(-c2nnc3sc(-c4ccccn4)nn23)c1	2	88*	0	30
Cc1ccc(NC(=O)CCn2cccc2)cc1Cl	-2	-4	/	7
Cc1cc(Nc2ccc([N+](=O)[O-])cc2)c2ccccc2n1	8	-14	-2	9
Cc1ccc(N2CCN(C(=O)CNS(=O)(=O)c3ccc(Br)s3)CC2C)cc1 (configuration not stated)	3	-7	98*	-43
Clc1cc(NCc2cccs2)ccc1N1CCOCC1	1	-6	97*	4
Cc1cc2nc(-c3ccc(F)cc3)c(Cc3ccccc3)n2c(C)c1Br	/	-4	/	/
CC1(C)NC(=O)N(CCOc2cccc(Cl)c2Cl)C1=O	0	2	-1	1
Cn1c(N)c(C(=O)Nc2c(Cl)cccc2Cl)sc1=S	0	0	99*	12
Cn1nccc1C(=O)Oc1ccc(/C=N/NC(=O)c2ccccc2O)cc1	0	-2	93*	18
NS(=O)(=O)c1ccc(N/N=C/c2ccc[nH]2)c([N+](=O)[O-])c1	0	-7	97*	-13
SMILES	NTR1 agonist	H9c2 protect	ALR H2O2 inh	SUMO HTRF inh
COc1cccc(C2Nc3ccccc3NC3=C2C(=O)CC(C)(C)C3)c1OC (configuration not stated)	1	1	99*	0
CCCc1nn(C)c(C(N)=O)c1[N+](=O)[O-]	1	-3	2	31
CC(C)(C)C(=O)CN1C(=O)NC2(CCOc3ccccc32)C1=O (configuration not stated)	1	3	-10	-1
Cc1ccc(-c2cc(C(=O)N/N=C/c3c(C)nn(-c4ccccc4)c3C)n[nH]2)s1	/	72*	/	-10
COc1ccccc1N1CCN(/N=C\c2sccc2C)CC1	1	-8	95*	-11
COC(=O)c1cc2c(-c3ccccc3)cc3ccccn3c-2c1C(=O)OC	0	61*	-4	12
Cn1ncc2c(Nc3ccc(O)cc3)nc(Cl)nc21	-1	10	91*	12
COc1ccc(NC(=O)CCCn2c(=O)c3sccc3n(Cc3ccccc3C)c2=O)cc1	2	0	-5	-23
